This note sets out measurements from PMC7862700, “An all-to-all approach to the identification of sequence-specific readers for epigenetic DNA modifications on cytosine”.

Holding throughout (test): DAPPL (digital affinity profiling via proximity ligation, sequencing); 10 mM Tris-HCl pH 7.5, 50 mM NaCl, 1 mM DTT, 4% glycerol, room temperature, 30 min; GST-TFs on glutathione beads, 16-mer random dsDNA library, 0.1% formaldehyde crosslink after washing; high values mean tight binding
What all share (conditions): protein: recombinant; tags: N-terminal GST; dsDNA, one strand shown

The target in one assay is T1, FLI1 (Homo sapiens, UniProt Q01543 1-452).
T1 sequence: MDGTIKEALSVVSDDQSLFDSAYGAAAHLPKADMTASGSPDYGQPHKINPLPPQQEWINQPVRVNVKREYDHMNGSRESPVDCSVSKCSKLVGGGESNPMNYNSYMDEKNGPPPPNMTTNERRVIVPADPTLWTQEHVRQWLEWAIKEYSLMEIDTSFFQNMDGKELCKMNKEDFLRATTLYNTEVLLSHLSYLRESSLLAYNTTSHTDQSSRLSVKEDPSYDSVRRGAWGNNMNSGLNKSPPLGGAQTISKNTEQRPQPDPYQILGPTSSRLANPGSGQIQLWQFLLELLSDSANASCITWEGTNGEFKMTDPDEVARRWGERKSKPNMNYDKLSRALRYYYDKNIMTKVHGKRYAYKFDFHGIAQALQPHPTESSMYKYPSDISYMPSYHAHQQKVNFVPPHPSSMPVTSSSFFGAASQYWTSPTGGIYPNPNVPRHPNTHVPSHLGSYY
In a few lines: (§1)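 Pools of DNA-barcoded human transcription factors, expressed in yeast as GST fusions on glutathione beads and combined with a tag-only sample, were incubated with 200 nmole of a 16-mer random double-stranded DNA library. Incubation took 30 min at room temperature in Tris/NaCl/DTT/glycerol buffer and was followed by washing, 0.1% formaldehyde crosslinking, proximity ligation (BsaI/T4 ligase, 1 h, 37 °C), PCR amplification and sequencing on an Illumina NextSeq500. Binding signal is the ratio of a hexamer's read frequency for a factor to its frequency for the tag-only sample.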

Another assay deals with T2, ELK1 (Homo sapiens, UniProt P19419 1-428).
T2 sequence: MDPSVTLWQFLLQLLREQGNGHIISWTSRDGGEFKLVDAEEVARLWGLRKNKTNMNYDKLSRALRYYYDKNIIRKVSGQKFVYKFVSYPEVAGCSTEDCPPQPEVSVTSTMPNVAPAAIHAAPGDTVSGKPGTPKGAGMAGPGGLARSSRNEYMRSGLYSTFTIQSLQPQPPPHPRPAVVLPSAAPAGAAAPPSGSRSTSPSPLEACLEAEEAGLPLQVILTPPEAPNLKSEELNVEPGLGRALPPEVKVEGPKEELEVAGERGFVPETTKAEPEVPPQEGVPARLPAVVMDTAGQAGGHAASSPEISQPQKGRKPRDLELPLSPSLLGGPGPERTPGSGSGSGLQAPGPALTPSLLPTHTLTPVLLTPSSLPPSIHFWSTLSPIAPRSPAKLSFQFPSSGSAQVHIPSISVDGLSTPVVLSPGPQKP
In a few lines:
as §1

The next assay addresses T3, GABPA (Homo sapiens, UniProt Q06546 1-454).
T3 sequence: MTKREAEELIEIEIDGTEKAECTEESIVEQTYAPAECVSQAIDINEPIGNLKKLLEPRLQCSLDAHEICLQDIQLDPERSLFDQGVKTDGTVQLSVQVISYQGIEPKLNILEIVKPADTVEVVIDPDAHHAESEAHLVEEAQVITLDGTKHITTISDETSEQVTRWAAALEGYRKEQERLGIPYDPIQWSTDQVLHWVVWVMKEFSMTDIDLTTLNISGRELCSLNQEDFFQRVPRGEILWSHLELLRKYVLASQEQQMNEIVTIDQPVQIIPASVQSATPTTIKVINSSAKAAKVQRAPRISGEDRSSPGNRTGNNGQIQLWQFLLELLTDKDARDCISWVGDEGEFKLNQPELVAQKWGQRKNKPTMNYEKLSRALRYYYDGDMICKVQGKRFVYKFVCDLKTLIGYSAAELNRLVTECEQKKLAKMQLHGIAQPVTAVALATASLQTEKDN
Summed up:
as §1

The target in another assay is T4, ERG (Homo sapiens, UniProt P11308 1-479).
T4 sequence: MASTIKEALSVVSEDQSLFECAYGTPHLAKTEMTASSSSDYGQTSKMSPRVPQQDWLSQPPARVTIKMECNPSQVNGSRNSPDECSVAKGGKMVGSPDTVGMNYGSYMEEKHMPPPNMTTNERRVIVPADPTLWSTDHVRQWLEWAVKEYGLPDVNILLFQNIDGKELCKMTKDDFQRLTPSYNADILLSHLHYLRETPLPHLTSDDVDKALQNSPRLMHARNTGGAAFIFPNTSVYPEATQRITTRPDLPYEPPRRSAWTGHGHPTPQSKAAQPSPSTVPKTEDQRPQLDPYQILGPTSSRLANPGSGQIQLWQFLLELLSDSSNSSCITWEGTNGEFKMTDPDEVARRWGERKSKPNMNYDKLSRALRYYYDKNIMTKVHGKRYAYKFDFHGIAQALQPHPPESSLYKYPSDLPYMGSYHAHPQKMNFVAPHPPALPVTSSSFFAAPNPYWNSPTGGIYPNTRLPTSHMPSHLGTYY
Summed up:
as §1

The target in the next assay is ELF1 (Homo sapiens, UniProt P32519 1-619). In a few lines:
as §1

The target of a further assay is T5, EHF (Homo sapiens, UniProt Q9NZC4 1-300).
T5 sequence: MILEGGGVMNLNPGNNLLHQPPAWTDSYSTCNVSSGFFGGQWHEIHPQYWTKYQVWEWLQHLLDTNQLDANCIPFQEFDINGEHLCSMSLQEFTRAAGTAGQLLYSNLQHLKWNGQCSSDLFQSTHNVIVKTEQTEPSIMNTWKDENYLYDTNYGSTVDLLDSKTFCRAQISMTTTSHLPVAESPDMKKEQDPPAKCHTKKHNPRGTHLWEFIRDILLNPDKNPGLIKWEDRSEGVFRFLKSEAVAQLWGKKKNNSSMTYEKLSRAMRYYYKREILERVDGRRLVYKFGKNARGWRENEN
Summed up: as §1

Another assay concerns the target SPI1 (Homo sapiens, UniProt P17947 1-270). Summed up:
as §1

A further assay addresses SPIB (Homo sapiens, UniProt Q01892 1-262). In a few lines:
as §1

Another assay deals with T6, FEV (Homo sapiens, UniProt Q99581 1-238).
T6 sequence: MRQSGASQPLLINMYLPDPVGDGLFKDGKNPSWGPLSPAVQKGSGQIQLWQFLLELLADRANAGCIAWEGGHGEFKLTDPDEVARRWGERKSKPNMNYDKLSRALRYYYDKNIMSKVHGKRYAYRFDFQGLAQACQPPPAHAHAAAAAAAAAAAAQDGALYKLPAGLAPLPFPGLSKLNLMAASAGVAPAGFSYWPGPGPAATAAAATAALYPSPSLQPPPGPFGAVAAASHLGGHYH
In a few lines:
as §1

A further assay concerns the target ETV5 (Homo sapiens, UniProt P41161 1-510). Summed up:
as §1

A further assay concerns the target T7, SPIC (Homo sapiens, UniProt Q8N5J4 1-248).
T7 sequence: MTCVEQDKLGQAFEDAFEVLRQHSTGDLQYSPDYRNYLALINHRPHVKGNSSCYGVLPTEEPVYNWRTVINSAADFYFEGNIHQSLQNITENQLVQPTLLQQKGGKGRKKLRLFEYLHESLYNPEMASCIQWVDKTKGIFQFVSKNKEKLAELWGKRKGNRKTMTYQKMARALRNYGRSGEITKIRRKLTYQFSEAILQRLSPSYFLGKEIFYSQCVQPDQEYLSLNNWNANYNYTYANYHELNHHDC
Summed up:
as §1

The target of another assay is ELF4 (Homo sapiens, UniProt Q99607 1-663). In a few lines: as §1
ELF4, sequence (Q99607 whole entry): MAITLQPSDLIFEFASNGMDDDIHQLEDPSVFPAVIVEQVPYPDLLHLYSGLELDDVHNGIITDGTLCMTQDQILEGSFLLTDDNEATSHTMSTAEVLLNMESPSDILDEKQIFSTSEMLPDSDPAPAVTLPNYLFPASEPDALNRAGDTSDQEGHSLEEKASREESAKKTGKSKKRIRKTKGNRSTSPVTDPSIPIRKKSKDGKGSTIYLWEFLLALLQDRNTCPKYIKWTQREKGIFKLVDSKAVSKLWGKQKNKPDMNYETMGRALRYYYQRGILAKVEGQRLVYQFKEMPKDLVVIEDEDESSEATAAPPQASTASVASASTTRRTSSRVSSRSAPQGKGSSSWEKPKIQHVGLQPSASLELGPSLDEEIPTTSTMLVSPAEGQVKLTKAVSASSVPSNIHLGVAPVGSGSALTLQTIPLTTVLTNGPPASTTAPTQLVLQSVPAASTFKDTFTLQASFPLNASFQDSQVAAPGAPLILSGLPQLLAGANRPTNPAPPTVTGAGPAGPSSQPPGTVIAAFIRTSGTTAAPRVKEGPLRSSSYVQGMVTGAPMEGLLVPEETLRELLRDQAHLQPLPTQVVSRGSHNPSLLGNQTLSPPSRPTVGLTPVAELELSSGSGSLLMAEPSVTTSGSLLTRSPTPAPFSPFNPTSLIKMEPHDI
The target in a further assay is ETV1 (Homo sapiens, UniProt P50549 1-477). Summed up: as §1
ETV1, sequence (P50549 whole entry): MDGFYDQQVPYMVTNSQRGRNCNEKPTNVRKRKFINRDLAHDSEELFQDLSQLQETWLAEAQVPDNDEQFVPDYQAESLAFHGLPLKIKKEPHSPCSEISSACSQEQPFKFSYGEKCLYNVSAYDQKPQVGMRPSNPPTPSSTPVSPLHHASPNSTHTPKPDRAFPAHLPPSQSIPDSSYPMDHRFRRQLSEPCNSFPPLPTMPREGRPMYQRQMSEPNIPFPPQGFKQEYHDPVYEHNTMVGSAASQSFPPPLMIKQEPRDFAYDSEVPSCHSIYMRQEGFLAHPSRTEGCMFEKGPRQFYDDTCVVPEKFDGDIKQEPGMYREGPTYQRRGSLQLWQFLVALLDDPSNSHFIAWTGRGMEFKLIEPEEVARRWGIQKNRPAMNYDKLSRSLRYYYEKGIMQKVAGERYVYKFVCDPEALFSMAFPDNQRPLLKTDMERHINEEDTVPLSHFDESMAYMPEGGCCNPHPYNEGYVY
In the next assay the target is T8, ERF (Homo sapiens, UniProt P50548 1-548).
T8 sequence: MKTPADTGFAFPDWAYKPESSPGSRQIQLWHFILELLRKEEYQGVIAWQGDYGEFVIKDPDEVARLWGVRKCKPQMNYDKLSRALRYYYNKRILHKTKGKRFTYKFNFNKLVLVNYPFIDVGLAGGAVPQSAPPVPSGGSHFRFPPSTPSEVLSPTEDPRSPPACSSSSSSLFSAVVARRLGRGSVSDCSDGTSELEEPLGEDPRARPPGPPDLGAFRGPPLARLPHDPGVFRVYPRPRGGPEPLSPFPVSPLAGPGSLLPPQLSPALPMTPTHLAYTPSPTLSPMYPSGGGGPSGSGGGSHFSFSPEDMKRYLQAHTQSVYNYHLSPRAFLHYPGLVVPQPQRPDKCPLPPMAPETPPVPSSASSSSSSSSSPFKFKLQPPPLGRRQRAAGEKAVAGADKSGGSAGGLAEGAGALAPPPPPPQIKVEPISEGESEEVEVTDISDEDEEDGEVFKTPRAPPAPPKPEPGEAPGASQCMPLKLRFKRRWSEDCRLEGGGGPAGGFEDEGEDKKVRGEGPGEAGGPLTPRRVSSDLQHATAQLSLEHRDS
In a few lines:
as §1

The target of a further assay is T9, ETV3L (Homo sapiens, UniProt Q6ZN32 1-361).
T9 sequence: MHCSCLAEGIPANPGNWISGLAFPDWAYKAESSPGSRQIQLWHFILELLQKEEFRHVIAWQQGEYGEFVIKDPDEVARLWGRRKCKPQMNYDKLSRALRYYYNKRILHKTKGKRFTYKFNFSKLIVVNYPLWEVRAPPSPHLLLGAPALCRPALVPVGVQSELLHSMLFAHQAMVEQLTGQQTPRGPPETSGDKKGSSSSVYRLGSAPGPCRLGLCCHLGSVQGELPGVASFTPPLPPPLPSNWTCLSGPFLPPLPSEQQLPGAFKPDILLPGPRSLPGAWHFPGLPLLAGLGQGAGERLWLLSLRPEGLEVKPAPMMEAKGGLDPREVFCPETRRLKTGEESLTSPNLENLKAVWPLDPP
In a few lines:
as §1

Another assay addresses T10, ETS2 (Homo sapiens, UniProt P15036 1-469).
T10 sequence: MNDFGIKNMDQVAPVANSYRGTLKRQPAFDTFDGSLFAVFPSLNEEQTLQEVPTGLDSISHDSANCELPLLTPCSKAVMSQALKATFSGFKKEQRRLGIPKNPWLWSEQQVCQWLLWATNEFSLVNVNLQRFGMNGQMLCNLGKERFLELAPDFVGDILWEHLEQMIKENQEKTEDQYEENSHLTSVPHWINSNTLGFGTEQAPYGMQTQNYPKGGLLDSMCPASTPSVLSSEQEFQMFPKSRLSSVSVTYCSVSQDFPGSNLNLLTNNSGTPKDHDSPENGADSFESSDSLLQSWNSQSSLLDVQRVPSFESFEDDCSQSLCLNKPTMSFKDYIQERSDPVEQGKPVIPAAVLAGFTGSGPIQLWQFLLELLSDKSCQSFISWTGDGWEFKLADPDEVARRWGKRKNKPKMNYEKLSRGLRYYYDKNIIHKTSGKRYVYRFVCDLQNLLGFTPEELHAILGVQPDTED
Summed up: as §1

The next assay deals with T11, ELF5 (Homo sapiens, UniProt Q9UKW6-2 1-255).
T11 sequence: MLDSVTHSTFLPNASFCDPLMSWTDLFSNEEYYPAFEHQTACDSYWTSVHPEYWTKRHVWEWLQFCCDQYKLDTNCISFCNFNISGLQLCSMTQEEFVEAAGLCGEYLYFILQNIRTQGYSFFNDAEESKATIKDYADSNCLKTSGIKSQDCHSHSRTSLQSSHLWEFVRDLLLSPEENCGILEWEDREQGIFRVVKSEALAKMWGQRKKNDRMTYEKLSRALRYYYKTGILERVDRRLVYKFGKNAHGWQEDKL
Summed up:
as §1

Another assay concerns the target T12, ETV3 (Homo sapiens, UniProt P41162-2 1-143).
T12 sequence: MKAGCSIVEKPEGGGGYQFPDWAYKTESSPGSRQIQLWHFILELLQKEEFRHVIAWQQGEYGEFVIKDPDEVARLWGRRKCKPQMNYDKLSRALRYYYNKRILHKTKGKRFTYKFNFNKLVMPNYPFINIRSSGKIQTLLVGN
Summed up:
as §1

For a further assay, the target named is ETV6 (Homo sapiens, UniProt P41212 1-452). In a few lines: as §1
ETV6, sequence (P41212 whole entry): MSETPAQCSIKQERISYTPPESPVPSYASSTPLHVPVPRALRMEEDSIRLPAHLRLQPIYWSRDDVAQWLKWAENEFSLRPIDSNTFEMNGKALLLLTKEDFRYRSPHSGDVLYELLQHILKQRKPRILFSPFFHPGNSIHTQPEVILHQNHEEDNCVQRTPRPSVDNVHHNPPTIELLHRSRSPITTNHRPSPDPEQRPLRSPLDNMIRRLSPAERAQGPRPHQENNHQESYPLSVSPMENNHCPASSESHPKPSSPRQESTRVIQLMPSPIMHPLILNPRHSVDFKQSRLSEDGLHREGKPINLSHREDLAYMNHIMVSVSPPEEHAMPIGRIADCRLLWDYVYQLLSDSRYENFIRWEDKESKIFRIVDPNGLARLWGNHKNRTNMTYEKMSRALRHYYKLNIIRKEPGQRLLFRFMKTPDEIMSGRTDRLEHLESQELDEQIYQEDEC

ELF1, sequence (P32519 whole entry): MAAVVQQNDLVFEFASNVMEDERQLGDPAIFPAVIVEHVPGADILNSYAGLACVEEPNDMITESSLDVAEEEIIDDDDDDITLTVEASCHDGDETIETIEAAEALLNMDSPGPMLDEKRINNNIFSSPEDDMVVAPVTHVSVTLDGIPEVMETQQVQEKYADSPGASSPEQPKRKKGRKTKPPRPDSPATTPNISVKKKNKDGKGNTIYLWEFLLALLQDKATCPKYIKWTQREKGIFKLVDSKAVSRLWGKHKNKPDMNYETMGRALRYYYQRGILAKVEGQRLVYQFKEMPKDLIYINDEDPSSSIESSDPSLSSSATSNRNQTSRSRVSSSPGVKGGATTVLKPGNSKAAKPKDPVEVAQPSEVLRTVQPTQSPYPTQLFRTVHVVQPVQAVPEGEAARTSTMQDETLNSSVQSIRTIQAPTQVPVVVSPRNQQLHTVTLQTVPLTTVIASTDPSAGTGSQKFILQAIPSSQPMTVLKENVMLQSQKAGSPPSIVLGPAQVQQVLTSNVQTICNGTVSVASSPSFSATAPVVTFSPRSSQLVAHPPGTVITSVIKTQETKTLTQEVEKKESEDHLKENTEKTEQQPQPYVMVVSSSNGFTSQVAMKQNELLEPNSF
SPIB, sequence (Q01892 whole entry): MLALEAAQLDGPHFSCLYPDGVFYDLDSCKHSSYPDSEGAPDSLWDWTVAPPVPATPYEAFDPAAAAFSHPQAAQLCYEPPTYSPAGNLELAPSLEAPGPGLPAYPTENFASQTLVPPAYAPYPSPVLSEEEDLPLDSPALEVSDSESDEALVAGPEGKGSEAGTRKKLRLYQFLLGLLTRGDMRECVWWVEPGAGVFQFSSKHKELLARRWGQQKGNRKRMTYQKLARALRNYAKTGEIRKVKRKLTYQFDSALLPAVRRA
ETV5, sequence (P41161 whole entry): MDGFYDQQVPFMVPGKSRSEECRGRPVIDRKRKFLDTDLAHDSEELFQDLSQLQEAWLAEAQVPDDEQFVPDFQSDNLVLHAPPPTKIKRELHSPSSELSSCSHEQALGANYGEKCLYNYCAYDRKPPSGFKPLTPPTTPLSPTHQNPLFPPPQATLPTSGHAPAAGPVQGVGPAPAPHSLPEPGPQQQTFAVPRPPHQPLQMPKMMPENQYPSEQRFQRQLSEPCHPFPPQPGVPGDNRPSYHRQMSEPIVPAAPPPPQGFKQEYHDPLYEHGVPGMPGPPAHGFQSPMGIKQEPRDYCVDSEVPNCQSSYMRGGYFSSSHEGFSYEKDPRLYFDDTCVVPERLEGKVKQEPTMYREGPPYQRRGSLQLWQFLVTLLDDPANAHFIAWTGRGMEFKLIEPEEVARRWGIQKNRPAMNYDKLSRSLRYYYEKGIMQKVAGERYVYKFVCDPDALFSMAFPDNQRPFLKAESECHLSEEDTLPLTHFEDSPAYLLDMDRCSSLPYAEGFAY

Regarding GGAAGA, the binding signal with FLI1 was 1.06 fold enrichment (6-mer frequency, TF over GST control); with ELK1, 1.16 fold enrichment (6-mer frequency, TF over GST control); with GABPA it was 1.11 fold enrichment (6-mer frequency, TF over GST control); in the assay with ERG it was 1.2 fold enrichment (6-mer frequency, TF over GST control); with ELF1, 1.02 fold enrichment (6-mer frequency, TF over GST control); with EHF, 1.3 fold enrichment (6-mer frequency, TF over GST control). For the same sequence, the binding signal is 1.17 fold enrichment (6-mer frequency, TF over GST control) with SPI1; 1.19 fold enrichment (6-mer frequency, TF over GST control) with SPIB; 1.05 fold enrichment (6-mer frequency, TF over GST control) with FEV; 1.22 fold enrichment (6-mer frequency, TF over GST control) in the assay with ETV5; 1.08 fold enrichment (6-mer frequency, TF over GST control) with SPIC; 1.06 fold enrichment (6-mer frequency, TF over GST control) in the assay with ELF4. The binding signal with ETV1 is 1.2 fold enrichment (6-mer frequency, TF over GST control); with ERF, 1.03 fold enrichment (6-mer frequency, TF over GST control); with ETV3L it was 1.14 fold enrichment (6-mer frequency, TF over GST control); with ETS2, 1.18 fold enrichment (6-mer frequency, TF over GST control); in the assay with ELF5, 1.58 fold enrichment (6-mer frequency, TF over GST control); with ETV3, 1.24 fold enrichment (6-mer frequency, TF over GST control). Besides, the binding signal with ETV6 is 1.26 fold enrichment (6-mer frequency, TF over GST control).
